{
  "source": "PubChem BioAssay (NCI)",
  "note": "Compounds without any hit were thinned out: in the full panel of roughly 79,000, 15% have a hit. A number with no mark means an inactive call. Activity calls are given as the source filed them. Rule as the data show it: active = growth inhibition above about 70%; inactive = the rest.",
  "data": [
    {"assay": "NCI Yeast Anticancer Drug Screen. Data for the mlh1 rad18 strain (AID 175)", "settings": "S. cerevisiae mlh1 rad18 strain growth inhibition; at 50.0 µM; hits give high values", "summary_of_the_method": "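Vehicle-treated cultures served as the reference for growth inhibition in a yeast strain carrying DNA damage repair alterations exposed to each compound.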", "values": [
      {"smiles": "Cc1ccc(O)c(O)c1", "growth inhibition": "23.9%"},
      {"smiles": "CCc1ccc2[nH]nc(CCC(=O)O)c(=O)c2c1", "growth inhibition": "-7.05%"},
      {"smiles": "O=C1Nc2ccccc2C2=C3CCCCC3=NNC12", "note": "(stereo not given)", "growth inhibition": "86% (active)"},
      {"smiles": "O=Cc1cccc(OC(=O)Nc2ccccc2)c1", "growth inhibition": "0.95%"},
      {"smiles": "CCCN=C(C(C)=O)N(C)C", "growth inhibition": "2.85%"},
      {"smiles": "CC1SC2(C(=O)Nc3ccccc32)N(c2ccc(Cl)cc2)C1=O", "note": "(stereo not given)", "growth inhibition": "10.7%"},
      {"smiles": "CC(C)C1CCC(C)(C=O)C1", "note": "(stereo not given)", "growth inhibition": "-26.9%"},
      {"smiles": "Cc1cc2nc3n(c2cc1C)C(=O)c1cc2ccccc2cc1-3", "growth inhibition": "2.7%"},
      {"smiles": "CC1=CC(C)(C)NC(=S)N1CCO", "growth inhibition": "32.3%"},
      {"smiles": "Cc1cc2nc3c(=O)[nH]c(=O)nc-3n(CCOC(=O)CCC(=O)O)c2cc1C", "growth inhibition": "3.95%"},
      {"smiles": "O=c1c(Cl)cc(Cl)cn1S(=O)(=O)c1ccc([N+](=O)[O-])cc1", "growth inhibition": "98.9% (active)"},
      {"smiles": "COC(=O)C(=O)C1(C)CCc2c(ccc3ccc(OC)cc23)C1=O", "note": "(stereo not given)", "growth inhibition": "-5.65%"},
      {"smiles": "COc1ccc(C(=O)/C=C/c2ccncc2)cc1OC", "growth inhibition": "36.9%"},
      {"smiles": "CC(C)CCCC(C)C1CCC2C3CCC4CC(O)C5(CC4(C)C3CCC12C)SCCS5", "note": "(stereo not given)", "growth inhibition": "18.4%"},
      {"smiles": "O=C(Oc1ccn(C2OC(CO)C(O)C2O)c(=O)c1)C12CC3CC(CC(C3)C1)C2", "note": "(stereo not given)", "growth inhibition": "36.2%"}
    ]}
  ]
}
